NFkB transloc pot: enhancers of NFkB p65 translocation in HUVEC – imaging, IL-1B stimulus, high-content imaging, primary screen | AID 819, 2007 | HUVEC IL-1B NFkB p65 nuclear translocation imaging | activation, % at 2 µM | 94,000 compounds, 0.3% hits;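 active means activation above 40%, about the mean plus 3 SD, also judged a hit on visual image review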;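 further: percent activation is computed from the nuclear over cytoplasmic p65 intensity ratio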
IL1B cytotox: cytotoxicity in IL-1B stimulated HUVEC, primary screen, cytotoxicity control for IL-1B NFkB translocation project, imaging, Hoechst nuclear count, IL-1B stimulus | cell count reduction, % at 2 µM | HUVEC cell count loss | 94,000 compounds, 0.41% hits;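 active means cell count reduction more than 3 SD above the screen-wide mean, cut at about 70% in these data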
ERa SRC1 inh: ERα–SRC-1 coactivator interaction inhibitors, primary screen, biochemical, TR-FRET, ERα LBD, estradiol-bound; Estrogen receptor (Homo sapiens), P03372; inhibition, % at 25.6 µM; 86,000 compounds, 1.7% hits; TR-FRET ER-alpha LBD / SRC-1 peptide; in the data active means inhibition above about 50%
Target sequence (P03372 whole entry, looked up, the tested form may be a part): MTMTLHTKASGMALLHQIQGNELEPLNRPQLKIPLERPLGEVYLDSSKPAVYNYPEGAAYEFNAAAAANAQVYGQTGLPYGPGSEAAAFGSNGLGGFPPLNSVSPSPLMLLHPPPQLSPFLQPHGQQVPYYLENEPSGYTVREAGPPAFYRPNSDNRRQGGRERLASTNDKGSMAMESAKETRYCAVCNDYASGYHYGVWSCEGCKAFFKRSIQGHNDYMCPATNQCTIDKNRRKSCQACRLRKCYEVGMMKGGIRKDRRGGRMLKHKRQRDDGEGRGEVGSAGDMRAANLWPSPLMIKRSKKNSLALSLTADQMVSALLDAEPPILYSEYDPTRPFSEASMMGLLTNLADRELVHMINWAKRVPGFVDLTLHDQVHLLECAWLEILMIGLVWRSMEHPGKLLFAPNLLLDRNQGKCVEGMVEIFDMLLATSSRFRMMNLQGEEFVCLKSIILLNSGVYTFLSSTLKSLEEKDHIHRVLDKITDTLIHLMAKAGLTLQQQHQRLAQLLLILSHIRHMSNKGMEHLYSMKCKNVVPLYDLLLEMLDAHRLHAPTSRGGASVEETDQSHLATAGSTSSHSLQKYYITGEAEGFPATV
ERa coact pot: enhancers of ERα–SRC-1 coactivator binding, primary screen, biochemical, TR-FRET, ERα LBD, low estradiol | Estrogen receptor (Homo sapiens), P03372 | TR-FRET ERalpha-LBD/SRC-Cy5 coactivator binding, 2 h; 100 = basal binding, no effect | coactivator binding (% of control), % at 25.6 µM | 86,000 compounds, 1.3% hits; in the data active means activity above about 200%;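 further: binding measured in presence of low estradiol as agonist stimulus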
ERb SRC1 inh: inhibitors of ERβ-SRC1 coactivator interaction, primary screen, biochemical, TR-FRET, ERβ LBD, SRC-1 peptide. Estrogen receptor beta (Homo sapiens), Q92731. TR-FRET ER-beta LBD / SRC1-Cy5 peptide binding; receptor agonist-loaded with 1 µM estradiol. inhibition, % at 25.6 µM. 86,000 compounds, 1.3% hits;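 active means compounds whose percent inhibition of the receptor-coactivator binding signal exceeds about 50% in the single-dose screen, limit read from the data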
NFkB transloc inh: inhibitors of IL-1B driven NFkB p65 nuclear import, primary screen, imaging, HUVEC, IL-1B stimulus, high-content imaging | 94,000 compounds, 0.43% hits | HUVEC IL-1B NFkB p65 nuclear translocation imaging | AID 796, 2007 | inhibition, % at 2 µM;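 active means inhibition above about 30% together with a positive call from visual inspection of the well image, limit read from the data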;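 further: nuclear over cytoplasmic p65 intensity ratio measured by imaging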
A number is an active result; i = inactive; ? = inconclusive; nt = no result given; [ ] = dose if it differs, or a comment. Sampled rows, rich in hits. Any-hit rate of the full collection: about 3.6%.

SMILES | NFkB transloc pot | IL1B cytotox | ERa SRC1 inh | ERa coact pot | ERb SRC1 inh | NFkB transloc inh
CC(C)=CC1C(C(=O)Nc2ccc(Br)cn2)C1(C)C (stereo unspecified) | i | i | i | i | i | i
COc1ccc(-n2nc(C(=O)NCC(=O)NCC3CCCO3)c3ccccc3c2=O)cc1Cl (stereo unspecified) | i | i | nt | nt | nt | i
C=CCn1c2ccccc2c2nnc(SCC(=O)NC(C(=O)OC)C(C)C)nc21 (stereo unspecified) | i | 88.6 | i | i | i | i
O=C(Nc1nc(-c2ccc(S(=O)(=O)N3CCCC3)cc2)cs1)C1COc2ccccc2O1 (stereo unspecified) | i | i | i | i | i | i
Cc1ccc(S(=O)(=O)Cn2nnnc2C(C(C)C)N2CCN(C(=O)c3ccco3)CC2)cc1 (stereo unspecified) | 43.8 | i | i | i | i | i
CCSc1nnc(NC(=O)COc2ccc3ccccc3c2)s1 | i | i | i | 259.2[fluorescence artefact?] | i | i
COC(=O)C1CCN(C(=O)Cc2ccc(Br)cc2)CC1 | i | i | 55[fluorescence artefact?] | i | 66[fluorescence artefact?] | i
O=C(Nc1ccc(N2CCCC2)cc1)c1ccccc1F | i | i | 96.2[fluorescence artefact?] | i | 79.5[fluorescence artefact?] | i
Cc1cc(C)n(-c2nc3c(c(=O)n(Cc4ccc(Cl)c(Cl)c4)c(=O)n3C)n2C)n1 | i | i | 60[fluorescence artefact?] | i | i | i
Cc1cc(C)nc(N2CCCC(C(=O)Nc3nnc(C(C)C)s3)C2)n1 (stereo unspecified) | i | i | i | i | i | i
Cc1ccc(N(C(=O)Cc2c[nH]c3ccccc23)C(C(=O)NC2CCCCC2)c2ccco2)cc1 (stereo unspecified) | i | i | nt | nt | nt | i
CCOC(=O)c1nnn(-c2nonc2N)c1CN(C)Cc1ccccc1 | nt | nt | i | i | i | nt
O=C(OCn1ncc(Cl)c(Cl)c1=O)c1ccccc1Cl | i | i | nt | nt | nt | 90.3
Cc1ccc(S(=O)(=O)N2CCC(C(=O)Nc3nnc(-c4ccco4)s3)CC2)cc1 | i | i | i | 200[fluorescence artefact?] | i | i
COCCN(CCOC)S(=O)(=O)c1ccc(C(=O)Nc2nc(C)c(C(C)=O)s2)cc1 | i | i | nt | nt | nt | i
Cc1nn(C(=O)c2ccco2)c(C)c1CN1C(=O)c2ccccc2C1=O | i | i | i | 200[fluorescence artefact?] | i | i
COc1nc(-c2ccc(Cl)cc2)ccc1-c1noc(-c2ccncc2)n1 | i | i | 65[fluorescence artefact?] | 369[fluorescence artefact?] | i | i
COc1ccc(C(=O)OC(C(=O)c2ccccc2)c2ccccc2)cc1 (stereo unspecified) | i | i | nt | nt | nt | i
c1ccc(OCc2nn3c(-c4n[nH]c5c4CCC5)nnc3s2)cc1 | nt | nt | 67[fluorescence artefact?] | i | 61[fluorescence artefact?] | nt
Cn1c2ccccc2c2nnc(SCc3ccc4nonc4c3)nc21 | i | i | 55.0[fluorescence artefact?] | i | i | i
CCCCCn1c2nc3ccccc3nc2c2c(=O)n(CC3CCCO3)c(C)nc21 (stereo unspecified) | nt | nt | i | i | i | nt
Cc1nn(C)c(C)c1NC(=O)CSc1nc(-c2ccccc2Cl)nc2c1cnn2-c1ccccc1 | i | i | 74[fluorescence artefact?] | i | i | i
O=C1C(c2ccnc3ccccc23)=C(O)c2ccccc21 | i | i | i | 309 | i | i
O=C(CS(=O)(=O)c1cn(Cc2ccccc2Cl)c2ccccc12)N1CCOCC1 | i | i | i | i | i | i
CC(=O)N1CCc2cc(S(=O)(=O)CCC(=O)N3CCN(C(=O)c4ccco4)CC3)ccc21 | i | 86 | i | i | i | i
SMILES | NFkB transloc pot | IL1B cytotox | ERa SRC1 inh | ERa coact pot | ERb SRC1 inh | NFkB transloc inh
CC(C)CC(OC(=O)c1cccs1)C(=O)NCc1ccco1 (stereo unspecified) | i | i | i | i | 58 | i
CCOC(=O)Cc1csc(NC(=O)CSc2nnc(Cc3csc(N)n3)n2C)n1 | i | i | i | i | i | i
CC(C)NC(=O)COc1ccc(/C=N/NS(=O)(=O)c2ccccc2)cc1 | i | i | nt | nt | nt | i
Cc1nccn1-c1ncnc2sc3c(c12)CCCC3 | i | i | i | i | 63.0 | i
O=C(COC(=O)c1ccc(N2CCCC2=O)cc1)NCc1ccco1 | nt | nt | i | i | i | nt
CCOC(=O)C1=C(C)NC(=O)C(C#N)C1c1ccncc1 (stereo unspecified) | i | i | i | i | i | i
COc1ccc(-n2nnnc2SCC(=O)c2ccc3c(c2)OCCO3)cc1 | nt | nt | i | 307[fluorescence artefact?] | i | nt
COc1ccc(OC)c2c(C)cc(NCCN3CCOCC3)nc12 | i | i | i | i | i | i
Cc1ncc([N+](=O)[O-])n1CCOC(=O)Nc1ccc(Cl)c(Cl)c1 | i | i | nt | nt | nt | i
O=S(=O)(Nc1ccc(O)c(Sc2nc3ccccc3s2)c1)c1ccc(Cl)cc1 | i | i | nt | nt | nt | i
O=C(CSc1nnnn1-c1ccccc1)c1cc2ccccc2oc1=O | i | i | i | i | i | i
Cc1cc(C)n(CCc2nc3c4ccccc4n(CC(=O)Nc4ccc(Cl)cc4F)c(=O)n3n2)n1 | nt | nt | i | i | i | nt
O=C(C1CCC(=O)N1Cc1ccccc1Cl)N1CCN(c2ccc(F)cc2)CC1 (stereo unspecified) | i | 78 | i | i | i | i
COc1ccccc1Cn1c(=O)c2ccccc2n2c(Sc3ncnc4sccc34)nnc12 | ? | i | i | 259[fluorescence artefact?] | i | i
Cn1ccnc1SCC(=O)Nc1ccc2c(c1)COC2=O | i | i | i | i | i | i
CCOCCCN1C(=O)C(O)=C(C(C)=O)C1c1cccs1 (stereo unspecified) | i | i | i | i | i | i
CCC(C)n1c(C)nc2c(c1=O)c1nc3ccccc3nc1n2CCC1=CCCCC1 (stereo unspecified) | i | i | i | i | i | i
Cc1nc2ncnn2c(C)c1CCC(=O)NCCCN1CCN(c2cccc(Cl)c2)CC1 | i | i | i | i | i | i
COCCN1C(=O)C(=O)/C(=C(/O)c2ccc(OCC(C)C)cc2)C1c1cccnc1 (stereo unspecified) | nt | nt | i | i | i | nt
C=CCn1c(COc2cccc(C)c2)nnc1SCC(=O)NC(=O)NCc1ccco1 | i | i | 61.3 | i | i | i
COc1nc(-c2ccccc2)ccc1-c1noc(-c2ccccc2)n1 | i | i | i | i | i | i
CC(Oc1ccc2oc(-c3ccccc3)c(C(=O)O)c2c1)C(=O)O (stereo unspecified) | i | i | i | i | i | i
c1ccc(-c2nc(N3CCN(c4ccccc4)CC3)nc(-n3ccnc3)n2)cc1 | i | i | 83[fluorescence artefact?] | i | i | i
COc1ccc(NC(=O)C2CCCN2S(=O)(=O)c2cccc3cccnc23)c(OC)c1 (stereo unspecified) | 75 | i | i | i | i | i
CCn1c2ccccc2c2nnc(SCC(=O)Nc3ccc4c(c3)OCO4)nc21 | i | i | 50.1 | i | i | i
Cn1c(C(O)c2ccccc2)nc(Cl)c1Cl (stereo unspecified) | nt | nt | i | i | i | nt
CCC(=O)Oc1ccc(C(CC)C(CC)c2ccc(OC(=O)CC)cc2)cc1 (stereo unspecified) | nt | nt | i | 577 | i | nt
O=C(CSc1nnc(-c2cccs2)n1-c1cccc(Cl)c1)c1cccc2c1OCCO2 | i | i | i | 259 | i | i
O=C(Nc1nnc(-c2ccco2)s1)C1CCCCC1 | i | i | i | i | i | i
CCn1c(CSCc2ccc(F)cc2)nnc1SCC(=O)N1CCN(c2ccccc2)CC1 | i | i | nt | nt | nt | i
